CYP2C9 activ = increases human cytochrome P450 2C9 activity; hit rate 1.4% among 96,000; activation factor at 5 µM; recombinant CYP2C9, luciferin-H conversion, luminescence; stronger effect = higher value; factor 1 = untreated enzyme, 0 = blocked;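 active = activation factor of 2 or more for CYP2C9 at a 5 µM dose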
MRP reversal = MRP-mediated drug resistance reversal; H69AR cells + 2 uM doxorubicin, CellTiter-Glo, 72 h; differential viability (reversal), % at 10 µM; hit rate 0.04% among 85,000; AID 602;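 active = viability drop by adding the cancer drug above about 55%, with treated viability meeting a 40% cutoff, limit read from the data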;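 also: larger differential means the compound sensitizes cells more to doxorubicin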
CYP2C19 act = activators of human cytochrome P450 2C19; recombinant CYP2C19, luciferin-H EGE luminescence; stronger effect = higher value; 0 = fully inhibited enzyme, 1 = untreated enzyme; activation factor at 5 µM; 96,000 tested, under 10 active; AID 1025;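 active = activation factor of at least 2 at 5 µM in the primary screen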
Target sequence (P33261 whole entry, looked up): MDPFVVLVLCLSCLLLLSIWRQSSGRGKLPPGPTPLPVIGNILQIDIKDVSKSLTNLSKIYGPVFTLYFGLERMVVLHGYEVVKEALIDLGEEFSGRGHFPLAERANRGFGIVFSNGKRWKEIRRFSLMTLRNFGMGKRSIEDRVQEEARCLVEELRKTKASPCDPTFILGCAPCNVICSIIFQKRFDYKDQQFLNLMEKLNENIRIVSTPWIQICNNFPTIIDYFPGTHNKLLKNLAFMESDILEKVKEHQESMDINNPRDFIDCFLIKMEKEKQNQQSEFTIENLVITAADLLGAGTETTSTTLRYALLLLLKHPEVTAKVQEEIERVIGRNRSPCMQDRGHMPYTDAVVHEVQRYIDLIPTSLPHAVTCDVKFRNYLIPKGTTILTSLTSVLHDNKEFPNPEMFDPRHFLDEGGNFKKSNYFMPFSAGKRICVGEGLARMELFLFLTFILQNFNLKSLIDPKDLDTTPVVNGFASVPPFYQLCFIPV
MRP1 act = MRP-1 activation; H69AR cells + doxorubicin, viability rescue, CellTiter-Glo; hit rate 0.61% among 140,000; viability increase, % at 10 µM;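 active = viability gain under doxorubicin at or above a set limit, the compound median plus 3 SD, cut at about 4.7% in these data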;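 also: MRP-1 overexpressing cells given doxorubicin 25 µM after compound pretreatment; 18-22 h compound pretreatment then 72 h with doxorubicin before readout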
CYP2C19 inhib = blocks human cytochrome P450 2C19; P33261; CYP2C19 Supersomes, luciferin-H EGE luminescence, 30 min; inhibition, % at 5 µM; hit rate 21% among 96,000; AID 778;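 active = CYP2C19 inhibition above a set limit at 5 µM in the primary screen, cut at about 50% in these data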
CYP2C9 inhib = inhibitors of human CYP2C9; CYP2C9 Supersomes, luciferin-H conversion, luminescence; P11712; inhibition, % at 5 µM; AID 777; hit rate 20% among 96,000;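 active = blocking of liver enzyme CYP2C9 beyond about 50% at 5 µM, limit read from the data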
A number is an active result. This is a sample that favours compounds with a hit; in the whole collection about 21% have one here.

Cc1nn(C)c(C)c1S(=O)(=O)N(CC(=O)NCc1cccs1)c1ccc(C(C)C)cc1 was read as MRP reversal inactive and MRP1 act inactive.
For CC(C)CNc1c(N)c(=O)oc2ccccc12 the results were CYP2C9 activ inactive, MRP reversal inactive, CYP2C19 act inactive, MRP1 act inactive, CYP2C19 inhib inactive and CYP2C9 inhib inactive.
COc1ccc(CCC(=O)Nc2nc3ccccc3[nH]2)cc1 was read as CYP2C9 activ inactive, CYP2C19 act inactive, MRP1 act inactive, CYP2C19 inhib inactive and CYP2C9 inhib inactive.
For CCCCCn1c(=O)[nH]c2cc(C(=O)NCCCN3CCC(C)CC3)ccc2c1=O the results were CYP2C9 activ inactive, MRP reversal inactive, CYP2C19 act inactive, MRP1 act inactive, CYP2C19 inhib inactive and CYP2C9 inhib inactive.
CCOC(=O)C1=C(C)NC(=O)NC1c1ccc(Br)s1 (stereo unspecified) was read as CYP2C9 activ inactive, MRP reversal inactive, CYP2C19 act inactive, MRP1 act inactive, CYP2C19 inhib 78 and CYP2C9 inhib inactive.
For CCCN(CCC)CCCNC(=O)c1ccc2c(c1)N(CC)C(=O)c1ccccc1S2=O (stereo unspecified) the results were CYP2C9 activ inactive, MRP reversal inactive, CYP2C19 act inactive, MRP1 act inactive, CYP2C19 inhib inactive and CYP2C9 inhib inactive.
For CC(C)c1cccc(C(C)C)c1NC(=O)COc1nncc2ccccc12 the results were MRP1 act inactive.
For CN(CC(=O)N1CCN(C2CCCCC2)CC1)S(=O)(=O)c1cccc2nsnc12 the results were CYP2C9 activ inactive, MRP reversal inactive, CYP2C19 act inactive, MRP1 act inactive, CYP2C19 inhib inactive and CYP2C9 inhib inactive.
`O=c1oc2cc(O)ccc2c2c1CCCC2` gave CYP2C9 activ 2.6, MRP reversal inactive, CYP2C19 act inactive, MRP1 act inactive, CYP2C19 inhib inactive and CYP2C9 inhib inactive.
`C=C1c2cc(C)ccc2NC(=O)N1c1ccccc1` gave MRP1 act inactive.
COCCNC(=O)C(c1ccncc1)N(C(=O)Cn1nnc2ccccc21)c1ccc(OC)cc1 (stereo unspecified) was read as CYP2C9 activ inactive, MRP reversal inactive, CYP2C19 act inactive, MRP1 act inactive, CYP2C19 inhib inactive and CYP2C9 inhib inactive.
For COc1ccc(C(C(=O)NC2CCCC2)N(C(=O)c2ccco2)c2ccc3c(c2)OCO3)cc1OC (stereo unspecified) the results were CYP2C9 activ inactive, MRP reversal inactive, CYP2C19 act inactive, MRP1 act inactive, CYP2C19 inhib inactive and CYP2C9 inhib inactive.
For CCN(CCNC(=O)C1CCN(c2nnc(-n3cccc3)s2)CC1)c1ccccc1 the results were CYP2C9 activ inactive, CYP2C19 act inactive, MRP1 act inactive, CYP2C19 inhib 83 and CYP2C9 inhib 87.
Screening CC(C)Oc1ccc(CNC(=S)N/N=C/c2ccc([N+](=O)[O-])cc2)cc1 returned CYP2C9 activ inactive, MRP reversal inactive, CYP2C19 act inactive, MRP1 act inactive, CYP2C19 inhib inactive and CYP2C9 inhib inactive.
`O=C(CCSCCC(=O)Nc1ccccc1F)Nc1ccccc1F` gave MRP1 act inactive.
`Cc1ccc(C(=O)n2c(-c3ccccc3)cnc2SCC(=O)Nc2ccccc2)cc1` gave MRP1 act inactive.
`O=C1C2CCCN2C(c2ccc(F)c(F)c2)N1c1cccc(Cl)c1` (stereo unspecified) gave CYP2C9 activ inactive, MRP reversal inactive, CYP2C19 act inactive, MRP1 act inactive, CYP2C19 inhib 50 and CYP2C9 inhib inactive.
Cc1cc(C)nc(N2CCC(C(=O)Nc3nnc(C)s3)CC2)n1 was read as CYP2C9 activ inactive, MRP reversal inactive, CYP2C19 act inactive, MRP1 act inactive, CYP2C19 inhib inactive and CYP2C9 inhib inactive.
For CCCC(=O)NC(Nc1cc(C(F)(F)F)ccc1Cl)C(Cl)(Cl)Cl (stereo unspecified) the results were CYP2C9 activ inactive, CYP2C19 act inactive, MRP1 act inactive, CYP2C19 inhib inactive and CYP2C9 inhib inactive.
`C=CCNC(=O)c1onc(CSc2ccc(C(C)C)cc2)c1C(=O)O` gave CYP2C9 activ inactive, CYP2C19 act inactive, MRP1 act inactive, CYP2C19 inhib inactive and CYP2C9 inhib 86.6.
`CCc1ccc(C(=O)CSc2ncn[nH]2)cc1` gave CYP2C9 activ inactive, MRP reversal inactive, CYP2C19 act inactive, MRP1 act inactive, CYP2C19 inhib 75 and CYP2C9 inhib inactive.
Screening COCCCn1c(SCc2ccccc2)nc2cc(OC)c(OC)cc2c1=N returned CYP2C9 activ inactive, CYP2C19 act inactive, MRP1 act inactive, CYP2C19 inhib 54 and CYP2C9 inhib 64.
For COCC(C)n1c(C)cc(C(=O)COC(=O)c2c(C)nn(-c3ccccc3)c2C)c1C (stereo unspecified) the results were CYP2C9 activ inactive, MRP reversal inactive, CYP2C19 act inactive, MRP1 act inactive, CYP2C19 inhib 61.8 and CYP2C9 inhib inactive.
`CCn1c(SCC(N)=O)nc2sc3c(c2c1=O)CCCC3` gave CYP2C9 activ inactive, MRP reversal inactive, CYP2C19 act inactive, MRP1 act inactive, CYP2C19 inhib inactive and CYP2C9 inhib 55.
`CCn1c2ccccc2c2cc(NC(=O)COC(=O)C3CCC(=O)N3)ccc21` (stereo unspecified) gave CYP2C9 activ 2.1, MRP reversal inactive, CYP2C19 act inactive, MRP1 act inactive, CYP2C19 inhib inactive and CYP2C9 inhib inactive.
C#CCOC(=O)C(NC(=O)c1ccccc1)=C1CCCCC1 was read as CYP2C9 activ inactive, MRP reversal inactive, CYP2C19 act inactive, MRP1 act inactive, CYP2C19 inhib inactive and CYP2C9 inhib 68.
For O=C(NCc1ccc(Cl)cc1)c1cnn2ccccc12 the results were CYP2C9 activ inactive, MRP reversal inactive, CYP2C19 act inactive, MRP1 act inactive, CYP2C19 inhib 76 and CYP2C9 inhib inactive.
Screening CNC(=S)NNC(=O)COc1ccc(C)c(C)c1 returned MRP1 act inactive.
Screening COc1ccc2[nH]c(=O)c(CN(Cc3ccccc3OC)Cc3nnnn3CC3CCCO3)cc2c1 (stereo unspecified) returned CYP2C9 activ inactive, MRP reversal inactive, CYP2C19 act inactive, MRP1 act inactive, CYP2C19 inhib 70 and CYP2C9 inhib inactive.
`CCOC(=O)CN(C(=O)c1ccccc1)c1ccccc1C` gave CYP2C9 activ inactive, MRP reversal inactive, CYP2C19 act inactive, MRP1 act inactive, CYP2C19 inhib inactive and CYP2C9 inhib inactive.
For Cc1nnc(SCc2cccc3ccccc23)n(N)c1=O the results were MRP1 act inactive.
For COc1ccc(C(=O)CSc2n[nH]c(-c3ccco3)n2)cc1 the results were CYP2C9 activ inactive, MRP reversal inactive, CYP2C19 act inactive, MRP1 act inactive, CYP2C19 inhib inactive and CYP2C9 inhib inactive.
Screening COc1ccc(-c2cc(C(F)(F)F)nc(SCC(=O)Nc3sc4c(c3C#N)CCC4)n2)cc1 returned CYP2C9 activ inactive, CYP2C19 act inactive, MRP1 act inactive, CYP2C19 inhib inactive and CYP2C9 inhib 68.3.
Cc1c(Cl)cccc1NC(=O)c1cc(-c2ccccc2O)n[nH]1 was read as CYP2C9 activ 2.7, MRP reversal inactive, CYP2C19 act inactive, MRP1 act inactive, CYP2C19 inhib inactive and CYP2C9 inhib inactive.

Screening data: PubChem, several laboratories
